In PubChem BioAssay:
Calls of active or inactive are those of the source.

Tested on: Neuregulin-1 EGF-like domain
Experiment: small molecules binding NRG1 EGF domain – biochemical, small-molecule microarray, 635 nm fluorescence, primary screen (AID 1081);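 further: binding of the protein to compounds printed on small-molecule microarray slides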
Conditions: higher = more signal

Compound	composite z-score
C=CCNC(=O)[C@H]1[C@@H]2C(=O)O[C@@H](c3ccccc3)[C@@H](c3ccccc3)N2[C@@H](c2ccccc2OCCO)[C@]12C(=O)Nc1ccc(C#CCCO)cc12	0.537
COCCCNC(=O)[C@]1(CCC(=O)OC(C)(C)C)N=C(c2ccc(OCCCO)cc2)O[C@@H]1c1ccccc1CN=[N+]=[N-]	1.41
O=C1OCCC/C=C\[C@H]2OC34C=CCN(Cc5ccccc5)C(=O)[C@H]3N(CCCO)C(=O)[C@@H]4C12 (stereo partly drawn)	0.703
CN1C(=O)C2C=CC(C(O)C3CC=CCC3)N(N(c3ccccc3)c3ccccc3)C2C1=O (stereo not drawn)	0.33
C=CCC(OC(C)=O)[C@@H]1[C@@H](N(Cc2ccc(-c3cccc(C(F)(F)F)c3)o2)C(=O)c2ccc(C)cc2)c2cc(OCCCO)ccc2N1C(=O)Cc1ccc2ccccc2c1 (stereo partly drawn)	-0.513
CO[C@H]1O[C@H](CO)[C@@H](OC(=O)Nc2ccccc2)[C@H](OC(=O)Nc2ccccc2)[C@@H]1OC(=O)Nc1ccccc1	1.37
O=C(OCc1ccccc1)C1=CCC2c3[nH]c4ccccc4c3C(=O)C1N2S(=O)(=O)c1ccccc1[N+](=O)[O-] (stereo not drawn)	1.19
C=C(CCCC)/C(=C/C[C@@H](OC(C)=O)c1ccc(OCCO)cc1)c1cnc2ccccc2c1	1.01
COc1ccc([Si](C)(C)[C@@H]2[C@@H](CC(=O)N3CCC[C@H]3CO)O[C@]3(C(=O)N(c4ccccc4)c4ccccc43)[C@H]2C)cc1	1.11
CC(C)NC(=O)[C@@]1(C)c2ccccc2C(=O)N(Cc2cc(C(F)(F)F)cc(C(F)(F)F)c2)[C@H]1c1ccc(CO)cc1	1.27
CNS(=O)(=O)c1ccc(C)cc1	0.314
O=C(c1ccccc1)N1Cc2ccccc2C[C@@]2(COC(c3ccc(OCCCO)cc3)=N2)C1=O	1.25
COc1ccc(CCNC(=O)[C@@]2(Sc3ccc(C)cc3)CC(=O)N(C3Cc4ccccc4C3)[C@@H]2c2ccc(CO)cc2I)cc1	0.948
COc1cc2c(cc1OC)CN(C(=O)[C@@H]1[C@H]3C(=O)O[C@H](c4ccccc4)[C@H](c4ccccc4)N3[C@H](c3ccc(O)cc3)[C@@]13C(=O)Nc1ccccc13)CC2	1.16
COc1ccc([Si](C)(C)[C@@H]2[C@@H](CCO)O[C@]3(C(=O)N(Cc4ccc(N(C=O)c5ccccc5)cc4)c4ccccc43)[C@H]2C)cc1	0.565
COc1cc(COC(C)=O)ccc1OC(C)=O	-0.464
COc1ccccc1CN1C(=O)c2ccccc2[C@@H](C(=O)NC2CC2)[C@@H]1c1ccc(CO)cc1	1.29
CCCC[C@@H]1C[C@H]1[C@@H](NC(=O)c1ccco1)c1ccccc1C(F)(F)F	-0.226
O=C1C2C=CC(C(O)c3cc(C(F)(F)F)cc(C(F)(F)F)c3)N(n3cnnc3)C2C(=O)N1Cc1ccccc1 (stereo not drawn)	-0.159
CN(C)CCCCCCNC(=O)[C@H]1C[C@H]2C(=O)N3CCC[C@H]3C(=O)N2[C@H]1c1ccc(O)cc1	1.49
O=C1O[C@H](c2ccccc2)[C@H](c2ccccc2)N2[C@H]1[C@@H](C(=O)N1CCCCCCC1)[C@]1(C(=O)Nc3ccc(C#CCCO)cc31)[C@H]2c1ccccc1OCCO	1.37
C#C[C@H](O[Si](C#Cc1ccc(Oc2ccccc2)cc1)(C(C)C)C(C)C)c1ccccc1	0.801
COC(=O)[C@@]1(Cc2ccc(F)cc2)[C@H]2c3cc(C(=O)N(C)C)n(Cc4ccc(Cl)c(C(F)(F)F)c4)c3C[C@H]2CN1C(=O)c1ccccc1	1.31

Tested on: not listed separately
Experiment: FRG1 expression reporter modulators in myotubes – cell-based, C2C12 myotubes, firefly/Renilla luciferase, luminescence, FRG1 inhibition for FSHD, primary screen (AID 1084)
Conditions: FRG1 promoter luciferase, higher = more signal, called active from +8 up or from −8 down

Compound	z-score
C=CC(=C)[C@H]1Oc2ccccc2S(=O)(=O)N2CCC[C@@H]12	-0.0188 (inactive)
C=C[C@@H](COC(=O)OC(C)(C)C)N(Cc1ccc(OC)cc1)S(=O)(=O)c1ccc(Br)cc1	-2.35 (inactive)
COCC(=C=CC[C@@H](O)c1cccc(OCCO)c1)C[C@@H](O)c1ccccn1	0.93 (inactive)
O=C(CS)NCCCCCCNC(=O)[C@@H]1C[C@@H]2C(=O)NCC(=O)N2[C@@H]1c1cccc(OCCO)c1	0.688 (inactive)
C=C(CC1([C@@H](NP(=O)(c2ccccc2)c2ccccc2)[C@H]2C[C@@H]2CCCC)CC1)c1ccccc1	2.47 (inactive)
COC(=O)[C@@]1(Cc2ccc(F)cc2)[C@H]2c3cc(C(=O)N(C)C)n(Cc4cc(F)c(F)c(F)c4)c3C[C@H]2CN1C(=O)c1ccccc1	0.621 (inactive)
CN(C)CCCC[C@@H]1NC(=O)[C@H]2C[C@@H](C(=O)NCCCCCCN)[C@@H](c3ccc(O)cc3)N2C1=O	0.511 (inactive)
CN(C)CCCCCCNC(=O)[C@H]1C[C@H]2C(=O)N[C@@H](CCCCN)C(=O)N2[C@H]1c1cccc(OCCO)c1	3.88 (inactive)
CC(C)=CCCC(C)=CC(O)C1C=CC2C(=O)N(C)C(=O)C2N1Nc1ccccc1 (stereo not drawn)	-1.04 (inactive)
CCS[C@H]1[C@@H](C(=O)O)[C@H](c2ccc(C)cc2)N(S(=O)(=O)c2ccc(C)cc2)[C@@H]1CC	-3.15 (inactive)
CCC(CC)C(O)C1C=CC2C(=O)NC(=O)C2N1Nc1ccc(Cl)cc1Cl (stereo not drawn)	-1.71 (inactive)
COC(=O)[C@@]1(Cc2ccc(F)cc2)[C@H]2c3cc(C(=O)N(C)C)n(Cc4ccccc4)c3C[C@H]2CN1C(=O)c1ccccc1	0.403 (inactive)
C=CCNC(=O)[C@H]1[C@@H]2C(=O)O[C@@H](c3ccccc3)[C@@H](c3ccccc3)N2[C@@H](c2ccccc2OCCO)[C@]12C(=O)Nc1ccc(C#CCCO)cc12	-5.02 (inactive)
COCCCNC(=O)[C@]1(CCC(=O)OC(C)(C)C)N=C(c2ccc(OCCCO)cc2)O[C@@H]1c1ccccc1CN=[N+]=[N-]	4.82 (inactive)
O=C1OCCC/C=C\[C@H]2OC34C=CCN(Cc5ccccc5)C(=O)[C@H]3N(CCCO)C(=O)[C@@H]4C12 (stereo partly drawn)	0.308 (inactive)
CN1C(=O)C2C=CC(C(O)C3CC=CCC3)N(N(c3ccccc3)c3ccccc3)C2C1=O (stereo not drawn)	-0.654 (inactive)
C=CCC(OC(C)=O)[C@@H]1[C@@H](N(Cc2ccc(-c3cccc(C(F)(F)F)c3)o2)C(=O)c2ccc(C)cc2)c2cc(OCCCO)ccc2N1C(=O)Cc1ccc2ccccc2c1 (stereo partly drawn)	-0.201 (inactive)
CO[C@H]1O[C@H](CO)[C@@H](OC(=O)Nc2ccccc2)[C@H](OC(=O)Nc2ccccc2)[C@@H]1OC(=O)Nc1ccccc1	1.89 (inactive)

Compound	z-score
O=C(OCc1ccccc1)C1=CCC2c3[nH]c4ccccc4c3C(=O)C1N2S(=O)(=O)c1ccccc1[N+](=O)[O-] (stereo not drawn)	-4.32 (inactive)
C=C(CCCC)/C(=C/C[C@@H](OC(C)=O)c1ccc(OCCO)cc1)c1cnc2ccccc2c1	-1.51 (inactive)
COc1ccc([Si](C)(C)[C@@H]2[C@@H](CC(=O)N3CCC[C@H]3CO)O[C@]3(C(=O)N(c4ccccc4)c4ccccc43)[C@H]2C)cc1	-1.24 (inactive)
CC(C)NC(=O)[C@@]1(C)c2ccccc2C(=O)N(Cc2cc(C(F)(F)F)cc(C(F)(F)F)c2)[C@H]1c1ccc(CO)cc1	-1.38 (inactive)
CNS(=O)(=O)c1ccc(C)cc1	-0.443 (inactive)
O=C(c1ccccc1)N1Cc2ccccc2C[C@@]2(COC(c3ccc(OCCCO)cc3)=N2)C1=O	-0.187 (inactive)
COc1ccc(CCNC(=O)[C@@]2(Sc3ccc(C)cc3)CC(=O)N(C3Cc4ccccc4C3)[C@@H]2c2ccc(CO)cc2I)cc1	-0.518 (inactive)
COc1cc2c(cc1OC)CN(C(=O)[C@@H]1[C@H]3C(=O)O[C@H](c4ccccc4)[C@H](c4ccccc4)N3[C@H](c3ccc(O)cc3)[C@@]13C(=O)Nc1ccccc13)CC2	0.421 (inactive)
COc1ccc([Si](C)(C)[C@@H]2[C@@H](CCO)O[C@]3(C(=O)N(Cc4ccc(N(C=O)c5ccccc5)cc4)c4ccccc43)[C@H]2C)cc1	-3.73 (inactive)
COc1cc(COC(C)=O)ccc1OC(C)=O	-0.681 (inactive)
COc1ccccc1CN1C(=O)c2ccccc2[C@@H](C(=O)NC2CC2)[C@@H]1c1ccc(CO)cc1	-3.17 (inactive)
CCCC[C@@H]1C[C@H]1[C@@H](NC(=O)c1ccco1)c1ccccc1C(F)(F)F	0.792 (inactive)
O=C1C2C=CC(C(O)c3cc(C(F)(F)F)cc(C(F)(F)F)c3)N(n3cnnc3)C2C(=O)N1Cc1ccccc1 (stereo not drawn)	1.1 (inactive)
CN(C)CCCCCCNC(=O)[C@H]1C[C@H]2C(=O)N3CCC[C@H]3C(=O)N2[C@H]1c1ccc(O)cc1	3.92 (inactive)
O=C1O[C@H](c2ccccc2)[C@H](c2ccccc2)N2[C@H]1[C@@H](C(=O)N1CCCCCCC1)[C@]1(C(=O)Nc3ccc(C#CCCO)cc31)[C@H]2c1ccccc1OCCO	-0.851 (inactive)
C#C[C@H](O[Si](C#Cc1ccc(Oc2ccccc2)cc1)(C(C)C)C(C)C)c1ccccc1	0.297 (inactive)
COC(=O)[C@@]1(Cc2ccc(F)cc2)[C@H]2c3cc(C(=O)N(C)C)n(Cc4ccc(Cl)c(C(F)(F)F)c4)c3C[C@H]2CN1C(=O)c1ccccc1	1.3 (inactive)
